Assay results from the supplement of paper PMC9262897, “Low-cost anti-mycobacterial drug discovery using engineered E. coli” (Nature Communications, 2022).
Where a name gives a salt, the structure may show the parent alone. ± gives the standard deviation of the averaged measurements.

These molecules were tested on E. coli TESEC Alr+ wild-type control (assay: growth (OD600 after 10 h); higher = more growth (less inhibition)). Settings: compound 0.1 mM; raw OD600 reference: median of DMSO wells 0.49, cell-free background 0.052.
Method: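 TESEC Mtb Alr E. coli (ΔaraC ΔtolC ΔentC Δalr ΔdadX, arabinose-inducible Mtb Alr) or the Alr+ wild-type control strain, grown in defined M9-fructose medium without D-alanine in 96-well plates with Prestwick library compounds at 0.1 mM and 1% DMSO. Low Alr induction is 0.1 µM arabinose and high induction is 10 mM arabinose.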

Structure (SMILES)	growth
Cc1cccc(N(C)C(=S)Oc2ccc3ccccc3c2)c1 [Tolnaftate]	0.465 ± 0.0063
COc1ccc2cc(CCC(C)=O)ccc2c1 [Nabumetone]	0.485 ± 0.0083
CNc1ncnc2c1ncn2[C@@H]1O[C@H](CO)[C@@H](O)[C@H]1O [N6-methyladenosine]	0.539 ± 0.094
CCCCC(=O)N(Cc1ccc(-c2ccccc2-c2nnn[nH]2)cc1)[C@H](C(=O)O)C(C)C [Valsartan]	0.557 ± 0.049
O=C1c2cccc(O)c2C(=O)c2c(O)cccc21 [1,8-Dihydroxyanthraquinone]	0.383 ± 0.011
CCOC(=O)n1ccn(C)c1=S [Carbimazole]	0.607 ± 0.05
CC[N+](C)(C)c1cccc(O)c1 [Edrophonium chloride]	0.437 ± 0.029
COc1ccc(C(=O)NCc2ccc(OCCN(C)C)cc2)cc1OC [Itopride]	0.475 ± 0.063
CNC(=C[N+](=O)[O-])NCCSCc1ccc(CN(C)C)o1 [Ranitidine hydrochloride]	0.485 ± 0.064
C[C@H](CCC(=O)O)[C@H]1CC[C@H]2[C@@H]3[C@@H](O)C[C@@H]4C[C@H](O)CC[C@]4(C)[C@H]3CC[C@]12C [Urosiol]	0.406 ± 0.011
Fc1ccc([C@@H]2CCNC[C@H]2COc2ccc3c(c2)OCO3)cc1 [Paroxetine Hydrochloride]	0.444 ± 0.026
N=C(N)N/N=C/c1c(Cl)cccc1Cl [Guanabenz acetate]	0.453 ± 0.026
CO[C@H]1/C=C/O[C@@]2(C)Oc3c(C)c(O)c4c(O)c(c5c(nc6cc(C)ccn65)c4c3C2=O)NC(=O)/C(C)=C\C=C\[C@H](C)[C@H](O)[C@@H](C)[C@@H](O)[C@@H](C)[C@H](OC(C)=O)[C@@H]1C [Rifaximin]	0.0531 ± 0.00076
Nc1ccccc1S(N)(=O)=O [2-Aminobenzenesulfonamide]	0.566 ± 0.029
CN[C@@H]1[C@H](O[C@H]2[C@H](O[C@H]3[C@H](O)[C@@H](O)[C@H](N=C(N)N)[C@@H](O)[C@@H]3N=C(N)N)O[C@@H](C)[C@]2(O)C=O)O[C@@H](CO)[C@H](O)[C@H]1O [Streptomycin sulfate]	0.0543 ± 0.00036
CCOC1O[C@H]([C@@H](COCc2ccccc2)OCc2ccccc2)[C@H](OCc2ccccc2)[C@H]1O (stereo not given in full) [Tribenoside]	0.374 ± 0.015
COc1ccc(-c2ccc(=N)n(CCCC(=O)O)n2)cc1 [Gabazine bromide]	0.599 ± 0.11
N#CC(c1ccc(Cl)cc1)c1c(Cl)cc(-n2ncc(=O)[nH]c2=O)cc1Cl (stereo not given) [Diclazuril]	0.156 ± 0.17
CCn1nc(C(=O)O)c(=O)c2cc3c(cc21)OCO3 [Cinoxacin]	0.0852 ± 0.0034
Cc1cccc(C)c1NC(=O)C(C)N (stereo not given) [Tocainide hydrochloride]	0.483 ± 0.061

Structure (SMILES)	growth
CC(=O)[C@@]12O[C@](C)(c3ccccc3)O[C@@H]1C[C@H]1[C@@H]3CCC4=CC(=O)CC[C@]4(C)[C@H]3CC[C@@]12C [Algestone acetophenide]	0.381 ± 0.016
CC(C)(C(=O)c1cccnc1)c1cccnc1 [Metyrapone]	0.637 ± 0.095
CCc1cc(C(N)=S)ccn1 [Ethionamide]	0.583 ± 0.11
CCCCOc1cc(C(=O)NCCN(CC)CC)c2ccccc2n1 [Dibucaine]	0.452 ± 0.017
CCN[C@H]1C[C@H](C)S(=O)(=O)c2sc(S(N)(=O)=O)cc21 [Dorzolamide hydrochloride]	0.47 ± 0.0087
CCOC(=O)[N-]c1c[n+](N2CCOCC2)no1 [Molsidomine]	0.562 ± 0.037
CC(=O)[C@H]1CC[C@H]2[C@@H]3C=CC4=CC(=O)CC[C@@]4(C)[C@@H]3CC[C@]12C [Dydrogesterone]	0.318 ± 0.0089
Cc1c(N(C)C)c(=O)n(-c2ccccc2)n1C [Amidopyrine]	0.462 ± 0.039
O=P(O)(O)C(O)(Cn1ccnc1)P(=O)(O)O [Zoledronic acid hydrate]	0.596 ± 0.074
C#C[C@]1(O)CC[C@H]2[C@@H]3CCC4=Cc5oncc5C[C@]4(C)[C@H]3CC[C@@]21C [Danazol]	0.46 ± 0.05
CCN1CC(CCN2CCOCC2)C(c2ccccc2)(c2ccccc2)C1=O (stereo not given) [Doxapram hydrochloride]	0.54 ± 0.012
COc1ccccc1OCCNCC(O)COc1cccc2[nH]c3ccccc3c12 (stereo not given) [Carvedilol]	0.167 ± 0.11
C[C@H](CCC(=O)O)[C@H]1CC[C@H]2[C@@H]3C(=O)C[C@@H]4CC(=O)CC[C@]4(C)[C@H]3CC(=O)[C@]12C [Dehydrocholic acid]	0.569 ± 0.034
Cc1c(O)cccc1C(=O)N[C@@H](CSc1ccccc1)[C@H](O)CN1C[C@H]2CCCC[C@H]2C[C@H]1C(=O)NC(C)(C)C [Nelfinavir mesylate]	0.509 ± 0.09
N#Cc1cc(NC(=O)C(=O)O)c(Cl)c(NC(=O)C(=O)O)c1 [Lodoxamide]	0.579 ± 0.069
CN(C)CC/C=C1/c2ccccc2COc2ccc(CC(=O)O)cc21 [Olopatadine hydrochloride]	0.589 ± 0.097
COC(=O)[C@@H]1[C@H]2C[C@H]3c4[nH]c5ccccc5c4CCN3C[C@@H]2CC[C@@H]1O [Yohimbine hydrochloride]	0.525 ± 0.13
O=c1n(CCCN2CCN(c3cccc(Cl)c3)CC2)nc2ccccn12 [Trazodone hydrochloride]	0.471 ± 0.043
CNCCc1ccccn1 [Betahistine mesylate]	0.557 ± 0.1
CN(C)CCOC(C)(c1ccccc1)c1ccccn1 (stereo not given) [Doxylamine succinate]	0.51 ± 0.06
